Laboratory results reported in PubChem BioAssay (NCI).
About 83,000 compounds went through this panel and 20% of them were active in at least one assay; those are over-represented in the sample as a whole.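 Assay: single dose, 48 h. Readout: percent growth (0 = no net growth; negative = cell death). Active: <10.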 Unmarked numbers belong to inactive results. The source made the active and inactive calls.

What follows are compounds tested on COLO 205 colon (assay: NCI-60 one-dose screen, 48 h (100 = growth as untreated, 0 = no growth, -100 = all killed)). Settings: 10 µM unless noted.
`COc1cccc(CNc2nnc(C)c(C)n2)c1O` gave a growth of 109%.
For `COc1cc2c(c(OC)c1OC)CCC(c1cccc(C(=O)Nc3ccc([N+](=O)[O-])cc3)c1)O2` (centres undefined), the growth was 73.2%.
`CO[C@]12C=C/C(=C(/C(=O)OCc3cccnc3)C(=O)CCCCCCCC[C@]3(OC)C=C/C(=C(/C(=O)OCc4cccnc4)C(=O)CCCCCCCC1)O3)O2` was tested, and the growth was -56.5% (active).
`O=c1cc(-c2nccc3c2[nH]c2ccccc23)c2cc(Cl)ccc2o1` gave a growth of 68.7%.
